Screens deposited in PubChem BioAssay by several laboratories.
The list is not random: actives were taken first. Their share in the collection is about 4.9%.
HSP90 inh: HSP90 inhibitors, primary screen, cell lysate, luminescence; Heat shock protein HSP 90 (rabbit reticulocyte lysate; luciferase refolding); Rabbit reticulocyte lysate, luciferase refolding luminescence, 3 h; inhibition, % at 5.6 µM; actives 0.91% (n = 290,000);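 active = inhibition above the screen-wide mean plus 3 SD, computed separately per campaign, cut at about 16% in these data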;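 also: inhibitors lower the luminescence because luciferase stays unfolded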
HSF1 activator: HSF-1 activators, primary screen, NIH3T3-HGL cells, MG132 stress, luminescence, single point. NIH3T3-HGL HSF-1 luciferase reporter, 8 h; 100% = twice DMSO control signal. activation, % at 9 µM. actives 1.7% (n = 300,000). AID 504408, 2011;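 active = mean replicate activation of at least 50% with a set share of replicates each reaching 50%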
dFosB activator: activators of delta FosB homodimer, primary screen, biochemical, fluorescence polarization, TAMRA-CDK5 oligo, single point | activation, % at 25 µM | actives 0.99% (n = 340,000) | purified delta FosB; percent of positive-control signal above neutral wells;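 active = mean activation above about 17%, with every replicate also reaching it, limit read from the data, passing the limit was not always enough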
MPTP inh: mitochondrial permeability transition pore inhibitors, primary screen, biochemical, isolated mouse mitochondria, absorbance. Ca2+ swelling absorbance, 30 min. actives 1.4% (n = 360,000). inhibition, % at 10 µM;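 active = inhibition of 50% or more, scaled per plate between neutral and stimulator controls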
HSF1 inhib: HSF1 inhibitors in luciferase reporter cells, primary screen, cell-based, NIH3T3, luminescence. NIH3T3-HGL HSE-luciferase, MG132-induced, luminescence 8 h; stronger effect = lower value. activity change, negative = inhibition, % at 7.5 µM (by protocol). actives 0.77% (n = 300,000);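 active = more than half of replicate wells show activity change below -50%, luminescence cut by over half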;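 also: luciferase reports HSF-1 transcriptional activity via heat shock element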
Platelet DG rel: inhibitors of platelet dense granule secretion, primary screen, cell-based, MLPCN, human platelets; human platelet-rich plasma, SFLLRN dense granule ATP release, luminescence; inhibition, %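 (compounds screened at 7.5 µM in platelet-rich plasma)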; actives 0.22% (n = 300,000); AID 1663, 2009;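 active = mean replicate score, as percent of positive control, at or above 50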
Each line names hits and unclear results; the compound was inactive in the other large screens.

CCOC(=O)c1cnc2ccc(OC)cc2c1Nc1ccc(N2CCN(C)CC2)cc1	HSF1 activator inconclusive, dFosB activator 36
CCCCC(=O)OCC(=O)c1[nH]c(C)c(C(=O)OCC)c1C	HSF1 activator 76.1
CCCCN1C(=N)N([C@@H](CCC)CN2CCC[C@H]2CN2C(N)=NC[C@H]2CC(C)C)C[C@H]1Cc1ccccc1	none (no result: HSP90 inh, HSF1 activator, HSF1 inhib, Platelet DG rel)
N#Cc1c(Nc2ccccc2)[n+]([O-])c2ccc(Cl)cc2[n+]1[O-]	none (no result: HSP90 inh, HSF1 activator, HSF1 inhib, Platelet DG rel)
COc1cc(/C=C/C(=O)c2ccc(C)c([N+](=O)[O-])c2)cc(OC)c1O	HSF1 activator 128
Cc1cc(Cl)ccc1OCCCC(=O)N1CCCCC1	none
CCCC(c1nnnn1CC(=O)OCC)N(Cc1cc2c(C)cc(C)cc2[nH]c1=O)C1CCCC1 (stereo not given)	HSF1 activator 92
O=C(C1CCN(S(=O)(=O)c2ccc(-n3cnnn3)cc2)CC1)N1CCCCC1	none
COc1cc(NC(=O)c2ccccc2F)ccc1NC(=O)c1cc2ccccc2o1	dFosB activator inconclusive
COC(=O)Cn1c2ccc(OC)cc2c2nc(C)sc21	HSF1 activator 88
